High-throughput results (PubChem)
Sampled rows, rich in hits. Any-hit rate of the full collection: about 13%.
CHX counter: affects cycloheximide protein synthesis inhibition readout, counter-screen; cell reporter, cycloheximide protein synthesis inhibition counterscreen; max response, %; 12% of 300,000 active; AID 2314; in the data active = max response mostly above about 13%, no sharp cut-off; inactive = mostly below about 14%; note: read at 38.3 µM for the half of the compounds with a filed dose; 0% is about no effect
FMDV antiviral: foot and mouth disease virus antiviral activity; FMDV antiviral cell-based qHTS; Potency, µM (titrated, usually from 57.9 µM), for inactives: at the highest dose activity change, negative = inhibition, actives largely listed as inhibitors; 1.2% of 410,000 active; calls by dose curve; tested in HEK293T cells; note: read-out not given here; potency is the fitted concentration of half-maximal effect; % is set by controls: 0 for no effect and ±100 for the full control effect; nearly all actives have a fitted effect of over 45% in size
Marburg entry inh: Marburg virus entry inhibition. 1.8% of 300,000 active. Potency, µM (highest dose often 37.8 µM), for the others: at the highest dose activity change, negative = inhibition, usual class: inhibitors. Marburg virus pseudotyped entry inhibition, cell reporter; calls by dose curve; tested in HEK293 cells; note: potency is the fitted concentration of half-maximal effect; % is set by controls: 0 for no effect and ±100 for the full control effect
HCV inhibitor: blocks hepatitis C virus; Huh7.5.1 HCVcc-Cre infection, luciferase reporter, 44 h; 3.4% of 340,000 active; AID 651820; Potency, µM (highest dose often 41.8 µM), inactives show at the highest dose activity change, negative = inhibition, hits mostly inhibitors; active = well fitted inhibition curve with a large enough effect; inconclusive = small, poorly fitted or top-dose-only effect, or another doubt; inactive = no such curve, though single readings can be large or run the other way; note: potency is the fitted concentration of half-maximal effect; % is set by controls: 0 for no effect and ±100 for the full control effect
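Antiviral activity was scored by luciferase reporter output from cells infected with HCVcc-Cre (~0.5 moi) in presence of compound, 44 h infection period, cells seeded 1,000/well 4 h prior.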
Lassa entry inh: Lassa virus entry inhibition; 1.2% of 300,000 active; Potency, µM (series often up to 37.9 µM), for the others: top-dose activity change, negative = inhibition, usual class: inhibitors; Lassa virus pseudotype entry inhibition, cell reporter; calls by dose curve; tested in HEK293 cells; note: potency is the fitted concentration of half-maximal effect; % is set by controls: 0 for no effect and ±100 for the full control effect; nearly all actives have a fitted effect of over 50% in size
Shiga inhibitor: blocks Shiga toxin action in Vero cells; Vero cells, Shiga toxin protein synthesis inhibition reporter; inhibition, % at 38.7 µM; 9.2% of 290,000 active; in the data active = inhibition mostly above about 28%, no sharp cut-off; inactive = mostly below about 43%; note: 0% is about no effect
* = called active by the depositor; ? = inconclusive; / = no result given; ! = not confirmed by another sample; [ ] = dose if it differs, or a comment.

SMILES | CHX counter | FMDV antiviral | Marburg entry inh | HCV inhibitor | Lassa entry inh | Shiga inhibitor
COc1ccc(C(CNC(=O)c2ccc(NS(=O)(=O)c3ccc(F)c(C)c3)cc2)N2CCOCC2)cc1 (stereo not given) | / | -23.8% | ? | 11.2% | -24.9% | /
Cc1noc(/C=C/Nc2ccc(F)cc2F)c1[N+](=O)[O-] | 53.1* | -4.8% | ? | -24.9% | ? | 141.0*
CCCCc1c(-c2ccc(OC)cc2)ncn1CCc1ccccc1OC | / | 22.4µM* | / | / | / | /
O=C(O)CC[N+](=O)[O-] | / | -30.2% | 9.7% | -9.8% | -0.7% | /
CC(=O)Nc1ccc(-c2csc(NC(=O)C3CCN(S(=O)(=O)c4cccs4)CC3)n2)cc1 | 0.9 | ? | ? | ? | ? | -11.7
COc1ccccc1-n1c(O)c(/C=N/NC(=S)Nc2ccccc2)c(=O)[nH]c1=S | 21.6* | 24.0% | / | 28.6% | / | 31.8
CC1=NN(Cc2cc(C(C)(C)C)c(O)c(C(C)(C)C)c2)C(=O)C1 | -3.2 | 2.6% | / | -5.6% | / | -4.5
COc1c(N2C[C@@H]3CCCN[C@H]3C2)c(F)cc2c(=O)c(C(=O)O)cn(C3CC3)c12 | / | 3.1% | / | / | / | /
COc1cc(/C=N/NC(=O)c2ccc3c(c2)OCCO3)c(Br)c(Br)c1O | 31.9* | 13.3% | / | -4.5% | / | 30.2
N#CCCCC1(CCCC#N)OCCO1 | / | -24.9% | ? | 15.9% | 0.3% | /
N#C/C(=N/O)c1nc(-c2ccccc2)cs1 | / | / | 14.6% | / | / | /
CN1CCN(C(c2ccc(Cl)cc2)c2cc(Cl)c3cccnc3c2O)CC1 (stereo not given) | 3.4 | -2.5% | ? | ? | 10µM* | 4.6
Cc1c(C(=O)/C=C/N(C)C)nnn1-c1ccc(Cl)c(Cl)c1 | 14.6 | 17.1% | / | ? | / | 43.5
CC1C(=O)N2CCCc3cc(NC(=O)COc4ccccc4)cc1c32 (stereo not given) | / | 17.5% | 1.9% | ? | 6.4% | /
O=c1cnc2cnc(Nc3ccccc3)nc2n1C1CC1 | / | 5.7% | / | / | / | /
COc1ccc(C(=O)/C=C/C(=O)N(CC(=O)NCCC(C)C)Cc2cccs2)c(O)c1 | 6.9 | 3.55µM* | 20.6µM* | 11.2µM* | ? | -4.6
CCCN(C(=O)COC(=O)COc1c(C)cccc1C)c1c(N)n(Cc2ccccc2)c(=O)[nH]c1=O | / | -24.0% | 12.0% | -28.7% | -12.0% | /
COc1ccc(/C=C/C(=O)c2c(C)nc3ccccn23)cc1 | 47.7* | 34.7% | -10.1% | -16.2% | 28.8% | 107.2*
CC(=O)c1ccc(NC(=O)C2CC(=O)N(Cc3ccccc3)C2)cc1 (stereo not given) | 28.8* | 78.0% | 13.5% | 17.1% | -17.2% | 101.0*
COC1=CC(=O)C=C(OC)C1=O | / | 28.2µM*! | / | -93.9% | / | /
CCn1ncc(/C=N/NC(=O)c2ccc3c(c2)OCO3)c1C | 3.8 | 38.6% | ? | ? | ? | 22.7
COc1ccc(CN(CCC(c2ccccc2)c2ccc(OC(C)C)cc2)C(=O)CCl)cc1OC (stereo not given) | 9.7 | 4.47µM* | ? | ? | ? | -8.6
Cc1ccc(-n2c(-c3cnccn3)n[nH]c2=S)c(Br)c1 | 8.4 | 12.7% | ? | 1.0% | 7.9%[46.1 µM] | -4.1
COc1cccc(/C=N/Nc2ncnc3c2ncn3Cc2ccccc2)c1O | -1.8 | -21.4% | ? | ? | 7.31µM* | -4.8
Brc1ccc(Oc2ccc(Br)cc2Br)c(Br)c1 | / | 4.1% | -3.3% | -7.9% | / | /
SMILES | CHX counter | FMDV antiviral | Marburg entry inh | HCV inhibitor | Lassa entry inh | Shiga inhibitor
CC(C)c1nnc(NC(=O)CSc2ccccc2)s1 | 33.8* | 10.6% | ? | 4.5% | 13.2% | 17.8
Cc1ccc(/C=N/N2CCN(Cc3ccccc3)CC2)cc1 | 16.9* | 24.7% | ? | 15.5% | 16.0%[46.1 µM] | 37.7
COc1ccc(-n2nc(C(=O)NCC(=O)Nc3ccccn3)c3ccccc3c2=O)cc1Cl | 0.5 | -3.1% | 4.11µM* | ? | -26.3% | -4.2
Cc1ccnc(SCC(=O)Nc2sccc2C#N)n1 | 12.2* | 12.2% | / | -17.1% | / | 17.4
N#CC(C#N)=NNc1ccc([N+](=O)[O-])cc1 | 2.1 | -20.8% | ? | 11.2µM* | ? | 24.4
Cc1ccc(NC(=O)C2Cc3ccccc3CN2C(=O)c2ccccc2)cc1Cl (stereo not given) | 18.2* | -28.3% | ? | -6.0% | -17.3% | 3.1
COc1cc(C(=O)Nc2ccc3c(c2)C(=O)c2ccccc2C3=O)cc(OC)c1OC | -0.9 | -3.7% | ? | 1.1% | -1.5% | 11.8
CCCCN(Cc1cc2cc(OC)ccc2[nH]c1=O)S(=O)(=O)c1ccc(C)cc1 | -2.2 | ? | / | 12.6µM* | / | -1.4
CCCCn1c(CCC)nc([N+](=O)[O-])c1Sc1ccc(Cl)cn1 | 0.6 | ? | ? | -28.0% | ? | 17.7
O=C(CSCc1ccc(Cl)cc1)Nc1cccc(C(=O)Nc2ccccc2C(=O)O)c1 | -2.8 | -8.4% | 11.7% | 5.5% | 15.1% | 12.1
CC(C)c1ccc(Nc2nnc(SCC(=O)NCC3CCCO3)s2)cc1 (stereo not given) | / | -15.7% | -33.3% | ? | ? | /
O=C(Nc1ccc([N+](=O)[O-])cn1)c1cc(-c2cccc(Cl)c2)nc2ccccc12 | -4.1 | -21.8% | -9.3% | 1.6% | 11.6% | -5.2
COc1cc(N=c2c([N+](=O)[O-])nn(-c3ccc4c(c3)OCCO4)n2O)cc(OC)c1 | 29.3* | -27.2% | ? | ? | ? | 18.8*
O=C(Nc1ccccc1)C1CC(=O)N(Cc2ccccc2)C1 (stereo not given) | -3.3 | -8.8% | 16.7%[46.1 µM] | -0.2% | -11.8%[46.1 µM] | 11.9
O=C(N=Nc1c(O)[nH]c2ccc(Br)cc12)c1ccccc1-n1cccc1 | 9.0 | ? | ? | 17.8µM* | ? | 61.0
CN(C)S(=O)(=O)N1CCC(Oc2ccc(C(=O)N3CCCCCCC3)cc2)CC1 | 62.1* | 0.6% | -6.7% | ? | -19.2% | 116.6*
CCC/C(O)=C1\C(=O)CC(C)(C)CC1=Nc1ccc(OC)cc1OC | -2.6 | 0.0% | 2µM* | -10.6% | -24.2% | 2.9
CN(C)CCNC(=O)c1ccc2c(c1)N(Cc1ccccc1)C(=O)c1ccccc1S2(=O)=O | / | -1.7% | ? | / | -6.5%[46.1 µM] | /
Cc1ccc2oc(C(=O)Nc3cc(C)on3)c(C)c2c1 | / | 33.9% | / | 21.8% | / | /
Cc1ncc(N=Nc2ccccc2)c(-c2ccccc2)n1 | -2.9 | -25.2% | 2.4% | 10µM* | -2.8% | -4.6
Cc1ccc(N(C(=O)CNC(=O)c2ccco2)C(C(=O)NC2CCCC2)c2ccncc2)c(C)c1 (stereo not given) | -2.9 | -6.5% | 0.6%[46.1 µM] | 9.6% | 29.7%[46.1 µM] | -11.5
COc1ccc2[nH]c(-c3cccc(F)c3)cc(=O)c2c1 | 26.7*! | 55.8% | -4.8% | 4.0%[8.37 µM] | 8.1% | 51.8*
CN(C)S(=O)(=O)N1CCN(C(=O)c2cccc(Br)c2)CC1 | -2.5 | 9.4% | 10.4% | 6.1% | -8.4% | -19.8
CC(=O)c1cccc(NC(=S)NC(=O)c2ccc(Br)cc2)c1 | 32.1* | 37.0% | 13.8% | 0.3% | -7.7% | 32.0
COc1ccc(C(=O)NNC(=O)C23CC4CC(CC(C4)C2)C3)c(OC)c1 | 21.1* | 37.1% | 18.6%[46.1 µM] | -6.9% | 24.5% | 41.2
COc1ccc(OC)c(CC2C(=O)Nc3ccc(Br)cc32)c1 (stereo not given) | / | 12.6µM* | ? | / | ? | /
CC(C)C1(C)N=C(c2ncccc2C(=O)O)NC1=O (stereo not given) | -2.1 | / | -1.4% | 9.1% | 17.7% | -10.4
